Reference: PubChem BioAssay (EPA / NIEHS)
Calls of active or inactive are those of the source. How the source made its calls: active means hit-call score of the fitted dose curve at least 0.9, where 1 is the maximum; inactive means score below 0.9.

Columns and labels:
[1] = read-out: Human Leukocyte Antigen - DR isotype (HLADR), HLA-DRA (gene 3122); experiment: BSK_BE3C_HLADR: BioMAP Diversity Plus: BE3C Assay for Human Leukocyte Antigen - DR isotype (HLADR) Biomarker Activity (AID 2283032); details: primary human bronchial epithelial cells; actives raise or lower the signal
Summary of the method: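 Human primary bronchial epithelial cells in the BE3C system were exposed to chemicals for 24 h, after which HLA-DR levels were quantified by ELISA. Activity was fitted bidirectionally, gain or loss of signal, against DMSO as negative control and baseline.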

[2] = read-out: Interferon-gamma inducible Protein 10 (IP10), CXCL10 (gene 3627); experiment: BSK_BE3C_IP10: BioMAP Diversity Plus: BE3C Assay for Interferon-gamma inducible Protein 10 (IP10) Biomarker Activity (AID 2283034); details: primary human bronchial epithelial cells; actives raise or lower the signal
Summary of the method: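 Human primary bronchial epithelial cells were exposed to chemicals for 24 hours, after which IP-10 levels were measured by ELISA. Data were fitted bidirectionally against DMSO, which served as the negative control and activity baseline.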

[3] = read-out: Monokine induced gamma interferon (MIG), CXCL9 (gene 4283); experiment: BSK_BE3C_MIG: BioMAP Diversity Plus: BE3C Assay for Monokine induced gamma interferon (MIG) Biomarker Activity (AID 2283035); details: primary human bronchial epithelial cells; actives raise or lower the signal
Summary of the method: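 MIG level was determined by ELISA after 24 h chemical treatment of primary human bronchial epithelial cells. Values were fitted bidirectionally with DMSO as the negative control and activity baseline.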

[4] = read-out: Transforming growth factor beta 1 (TGFb1), TGFB1 (gene 7040); experiment: BSK_BE3C_TGFb1: BioMAP Diversity Plus: BE3C Assay for Transforming growth factor beta 1 (TGFb1) Biomarker Activity (AID 2283036); details: primary human bronchial epithelial cells; actives raise or lower the signal
Summary of the method: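 Human primary bronchial epithelial cells (BE3C system) were dosed with chemical and TGF-b1 levels measured by ELISA at 24 h. Activity was fitted bidirectionally relative to DMSO negative control as baseline.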

[5] = read-out: Plasminogen activator inhibitor-1 (PAI1), SERPINE1 (gene 5054); experiment: BSK_BE3C_PAI1: BioMAP Diversity Plus: BE3C Assay for Plasminogen activator inhibitor-1 (PAI1) Biomarker Activity (AID 2283037); details: primary human bronchial epithelial cells; actives raise or lower the signal
Summary of the method: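 Human primary bronchial epithelial cells were exposed to chemical for 24 h, then PAI-1 was quantified by ELISA. Activity was fitted bidirectionally relative to the DMSO negative control baseline.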

[6] = read-out: urokinase plasminogen activator (uPA), PLAU (gene 5328); experiment: BSK_BE3C_uPA: BioMAP Diversity Plus: BE3C Assay for urokinase plasminogen activator (uPA) Biomarker Activity (AID 2283038); details: primary human bronchial epithelial cells; actives raise or lower the signal
Summary of the method: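 ELISA read-out of uPA in human lung primary bronchial epithelial cultures, 24 h post-dosing. Gain or loss of signal fitted bidirectionally relative to DMSO baseline; cytotoxicity checked in parallel cultures via SRB total protein stain.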

[7] = read-out: Urokinase-type plasminogen activator receptor (uPAR), PLAUR (gene 5329); experiment: BSK_BE3C_uPAR: BioMAP Diversity Plus: BE3C Assay for Urokinase-type plasminogen activator receptor (uPAR) Biomarker Activity (AID 2283039); details: primary human bronchial epithelial cells; actives raise or lower the signal
Summary of the method: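 Primary human bronchial epithelial cells were dosed with chemical and harvested 24 h later; uPAR was quantified by ELISA. Activity was fitted bidirectionally against DMSO as negative control and baseline.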

[8] = read-out: Interleukin-6 (IL6), IL6 (gene 3569); experiment: BSK_CASM3C_IL6: BioMAP Diversity Plus: CASM3C Assay for Interleukin-6 (IL6) Biomarker Activity for (AID 2283040); details: primary human coronary artery smooth muscle cells; actives raise or lower the signal
[9] = read-out: Tissue plasminogen activator (tPA), PLAT (gene 5327); experiment: BSK_BE3C_tPA: BioMAP Diversity Plus: BE3C Assay for Tissue plasminogen activator (tPA) Biomarker Activity (AID 2283041); details: primary human bronchial epithelial cells; actives raise or lower the signal
Summary of the method: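 Human primary bronchial epithelial cells were dosed with chemical and tPA biomarker levels measured by ELISA 24 hours later. Activity was fitted bidirectionally against DMSO as negative control and baseline.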

[10] = read-out: Interleukin-8 (IL8), CXCL8 (gene 3576); experiment: BSK_CASM3C_IL8: BioMAP Diversity Plus: CASM3C Assay for Interleukin-8 (IL8) Biomarker Activity (AID 2283042); details: primary human coronary artery smooth muscle cells; actives raise or lower the signal;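 further: IL-8 protein level quantified by ELISA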
[11] = read-out: Human Leukocyte Antigen - DR isotype (HLADR), HLA-DRA (gene 3122); experiment: BSK_CASM3C_HLADR: BioMAP Diversity Plus: CASM3C Assay for Human Leukocyte Antigen - DR isotype (HLADR) Biomarker Activity (AID 2283043); details: primary human coronary artery smooth muscle cells; actives raise or lower the signal;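 further: cell-surface HLA-DR protein level quantified by ELISA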
[12] = read-out: Macrophage colony-stimulating factor (MCSF), CSF1 (gene 1435); experiment: BSK_CASM3C_MCSF: BioMAP Diversity Plus: CASM3C Assay for Macrophage colony-stimulating factor (MCSF) Biomarker Activity (AID 2283044); details: primary human coronary artery smooth muscle cells; actives raise or lower the signal;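 further: M-CSF protein amount quantified by ELISA after 24 h exposure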
[13] = read-out: Low-density lipoprotein receptor (LDLR), LDLR (gene 3949); experiment: BSK_CASM3C_LDLR: BioMAP Diversity Plus: CASM3C Assay for Low-density lipoprotein receptor (LDLR) Biomarker Activity (AID 2283045); details: primary human coronary artery smooth muscle cells; actives raise or lower the signal;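 further: LDLR protein level on the cell surface quantified by ELISA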
[14] = read-out: Monocyte Chemoattractant Protein-1 (MCP1), CCL2 (gene 6347); experiment: BSK_CASM3C_MCP1: BioMAP Diversity Plus: CASM3C Assay for Monocyte Chemoattractant Protein-1 (MCP1) Biomarker Activity (AID 2283046); details: primary human coronary artery smooth muscle cells; actives raise or lower the signal;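 further: MCP-1 level quantified by ELISA 24 h after dosing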
[15] = BSK_CASM3C_Proliferation: Cell Proliferation Assessment in the BioMAP Diversity Plus: CASM3C Assay (AID 2283047); details: primary human coronary artery smooth muscle cells;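 further: sulforhodamine B total protein stain as relative cell number at 560 nm; sub-confluent cells exposed 48 h before staining; fitted both ways against DMSO so gain or loss of cell number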
[16] = read-out: Monokine induced gamma interferon (MIG), CXCL9 (gene 4283); experiment: BSK_CASM3C_MIG: BioMAP Diversity Plus: CASM3C Assay for Monokine induced gamma interferon (MIG) Biomarker Activity (AID 2283048); details: primary human coronary artery smooth muscle cells; actives raise or lower the signal;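 further: MIG protein level measured by ELISA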
[17] = read-out: serum amyloid A (SAA), SAA1 (gene 6288); experiment: BSK_CASM3C_SAA: BioMAP Diversity Plus: CASM3C Assay for serum amyloid A (SAA) Biomarker Activity (AID 2283049); details: primary human coronary artery smooth muscle cells; actives raise or lower the signal;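 further: SAA protein level quantified by ELISA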
[18] = BSK_CASM3C_SRB: Viability Assessment in the BioMAP Diversity Plus: CASM3C Assay (AID 2283050); details: primary human coronary artery smooth muscle cells;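 further: total protein by SRB staining as cytotoxicity measure in parallel cultures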
[19] = read-out: Thrombomodulin, THBD (gene 7056); experiment: BSK_CASM3C_Thrombomodulin: BioMAP Diversity Plus: CASM3C Assay for Thrombomodulin Biomarker Activity (AID 2283051); details: primary human coronary artery smooth muscle cells; actives raise or lower the signal;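 further: thrombomodulin protein level measured by ELISA 24 h after dosing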
[20] = read-out: Vascular cell adhesion molecule 1 (VCAM1), VCAM1 (gene 7412); experiment: BSK_4H_VCAM1: BioMAP Diversity Plus: 4H Assay for Vascular cell adhesion molecule 1 (VCAM1) Biomarker Activity (AID 2283033); details: primary human endothelial cells (HUVEC); actives raise or lower the signal
Summary of the method: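 Primary human umbilical vein endothelial cells were exposed to chemicals for 24 h, after which VCAM-1 was quantified by ELISA. Responses were fitted bidirectionally against DMSO as negative control and activity baseline.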

Measured: AC50

O=C(NS(=O)(=O)/C=C/c1cccs1)c1ccc(F)cc1Br
active: [2] 32.6 µM | [15] 5.22 µM
inactive: [1] | [3] | [4] | [5] | [6] | [7] | [8] | [9] | [10] | [11] | [12] | [13] | [14] | [16] | [17] | [18] | [19]

C/C=C/c1ccc(OC)cc1
inactive: [1] | [2] | [3] | [4] | [5] | [6] | [7] | [8] | [9] | [10] | [11] | [12] | [13] | [14] | [15] | [16] | [17] | [18] | [19]

CCCCCCCCCCCCCCOS(=O)(=O)O
inactive: [8] | [10] | [11] | [12] | [13] | [14] | [15] | [16] | [17] | [18] | [19]
active: [1] 20 µM | [2] 17.4 µM | [3] 34.2 µM | [4] 30.5 µM | [5] 20 µM | [6] 28.6 µM | [7] 16.1 µM | [9] 18.8 µM

CN(C)CCCN1c2ccccc2Sc2ccc(Cl)cc21
active: [20] 17.8 µM | [2] 30.5 µM | [3] 38.4 µM | [4] 32.1 µM | [6] 36.4 µM | [7] 29.4 µM | [9] 32.1 µM | [11] 27.7 µM | [12] 11.2 µM | [13] 5.41 µM | [14] 20 µM | [15] 28 µM | [18] 28.5 µM | [19] 15 µM
inactive: [8] | [10] | [16] | [17]

CCCCCCCCCCCCCCCCO
inactive: [1] | [2] | [3] | [4] | [6] | [7] | [8] | [9] | [10] | [11] | [12] | [13] | [14] | [15] | [16] | [17] | [18] | [19]

C/C=C/C=C/C(=O)O
inactive: [1] | [2] | [3] | [4] | [5] | [6] | [7] | [8] | [9] | [10] | [11] | [12] | [13] | [14] | [15] | [16] | [17] | [18] | [19]

COC(=O)CCC(=O)OC
inactive: [1] | [2] | [3] | [4] | [5] | [6] | [7] | [8] | [9] | [10] | [11] | [12] | [13] | [14] | [15] | [16] | [17] | [18] | [19]

CC(=O)[C@@]1(O)CC[C@H]2[C@@H]3CCC4=CC(=O)CC[C@]4(C)[C@H]3CC[C@@]21C
inactive: [1] | [2] | [3] | [4] | [6] | [7] | [9] | [10] | [11] | [12] | [13] | [14] | [15] | [16] | [17] | [18] | [19]
active: [8] 29.5 µM

Cc1cn([C@H]2C=C[C@@H](CO)O2)c(=O)[nH]c1=O
inactive: [1] | [2] | [3] | [4] | [5] | [6] | [7] | [8] | [9] | [10] | [11] | [12] | [13] | [14] | [15] | [16] | [17] | [18] | [19]

CCCCCCCCCC[N+](C)(C)[O-]
inactive: [1] | [2] | [3] | [4] | [6] | [7] | [8] | [9] | [10] | [11] | [12] | [13] | [14] | [15] | [16] | [17] | [18] | [19]

CCc1nc(N)nc(N)c1-c1ccc(Cl)cc1
inactive: [1] | [2] | [3] | [4] | [6] | [7] | [8] | [9] | [10] | [11] | [12] | [13] | [14] | [15] | [16] | [17] | [18] | [19]

CCCC(=O)O
inactive: [1] | [2] | [3] | [4] | [6] | [7] | [8] | [9] | [10] | [11] | [12] | [13] | [14] | [15] | [16] | [17] | [18] | [19]

O=C1CCCCC1
active: [19] 0.194 µM
inactive: [1] | [2] | [3] | [4] | [6] | [7] | [8] | [9] | [10] | [11] | [12] | [13] | [14] | [15] | [16] | [17] | [18]

Cc1cc(SC2=C(O)C[C@@](CCc3ccc(N)cc3)(C(C)C)OC2=O)c(C(C)(C)C)cc1CO
inactive: [1] | [2] | [3] | [4] | [5] | [6] | [7] | [8] | [9] | [10] | [11] | [12] | [13] | [14] | [15] | [16] | [17] | [18] | [19]

S=c1[nH]c2ccccc2s1
active: [12] 9.81 µM | [19] 8.08 µM
inactive: [1] | [2] | [3] | [4] | [5] | [6] | [7] | [8] | [9] | [10] | [11] | [13] | [14] | [15] | [16] | [17] | [18]

OCC(CO)n1cnc(-c2ccc(F)cc2)c1-c1ccnc(Oc2ccccc2)n1
active: [6] 3.97 µM | [8] 0.654 µM | [11] 0.408 µM | [12] 0.759 µM
inactive: [1] | [2] | [3] | [4] | [7] | [9] | [10] | [13] | [14] | [15] | [16] | [17] | [18] | [19]
